In PubChem BioAssay (EPA / NIEHS):
Results filed as inconclusive are left out. The source made the active and inactive calls. The calls were made as follows, unless noted: active = hit-call score of the fitted dose curve at least 0.9, where 1 is the maximum; inactive = score below 0.9.

Columns and labels:
[1] = target: Estrogen-related receptor gamma (Homo sapiens) (UniProt P62508); assay: ATG_ERRg_TRANS: Attagene TRANS-FACTORIAL HepG2 Assay for human Estrogen-Related Receptor gamma (ERRg) (AID 2282977; active = hit-call score of the fitted dose curve at least 0.9, where 1 is the maximum;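 also: hits increase reporter signal over DMSO so potencies reflect activators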); details: HepG2 Attagene TRANS reporter, ERRg transactivation
Method in brief: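 Exogenous NR-Gal4 chimera activity was assessed in HepG2 cells bearing transfected GAL4-UAS reporters. After 24 h dosing, total RNA underwent RT-PCR, fluorescent primer extension and HpaI digestion before capillary electrophoresis, with gain of signal scored against DMSO.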

[2] = target: Oxysterols receptor LXR-alpha (Homo sapiens) (UniProt Q13133); assay: ATG_LXRa_TRANS: Attagene TRANS-FACTORIAL HepG2 Assay for human Liver X Receptor alpha (LXRa) (AID 2282980; active = hit-call score of the fitted dose curve at least 0.9, where 1 is the maximum); details: HepG2 Attagene TRANS reporter, LXRa transactivation
Method in brief: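 In this multiplexed TRANS system, compounds act on HepG2 cells carrying GAL4-UAS reporter units and a receptor-GAL4 fusion for 24 h. Induced reporter RNA is amplified, fluorescently labelled and sized by capillary electrophoresis, with DMSO as baseline.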

[3] = target: Oxysterols receptor LXR-beta (Homo sapiens) (UniProt P55055); assay: ATG_LXRb_TRANS: Attagene TRANS-FACTORIAL HepG2 Assay for human Liver X Receptor beta (LXRb) (AID 2282981; active = hit-call score of the fitted dose curve at least 0.9, where 1 is the maximum); details: HepG2 Attagene TRANS GAL4-LXRb reporter, mRNA
Method in brief: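 After 24 h of chemical treatment, transfected HepG2 cells yield total RNA; reporter cDNA is PCR-amplified, FAM-labelled, HpaI-cut and run on capillary electrophoresis. Signal reflects chimeric LXRb-Gal4 activity on GAL4-UAS reporters.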

[4] = target: Hepatocyte nuclear factor 4-alpha (Homo sapiens) (UniProt P41235); assay: ATG_HNF4a_TRANS: Attagene TRANS-FACTORIAL HepG2 Assay for human Hepatocyte Nuclear Factor 4 alpha (HNF4a) (AID 2282982; active = hit-call score of the fitted dose curve at least 0.9, where 1 is the maximum); details: HepG2 HNF4a transactivation reporter, mRNA readout
Method in brief: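 Multiplexed reporter assay: transfected HepG2, 24 h exposure, total RNA → oligo(dT) RT → PCR → 6-FAM extension → HpaI digest → CE fluorescence. DMSO = negative control.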

[5] = ATG_M_06_TRANS: Attagene TRANS-FACTORIAL HepG2 Assay for M06 Transcription Factor (Internal Marker) (AID 2282983; active = hit-call score of the fitted dose curve at least 0.9, where 1 is the maximum;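 also: reporter transcript level by RT-PCR then capillary electrophoresis fluorescence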); details: HepG2 Attagene TRANS M06 internal marker reporter
Method in brief: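 Multi-reporter-transfected HepG2, 24 h treatment; reporter transcripts quantified via RT-PCR, primer-extension labelling and CE. DMSO-normalized gain-of-signal fit.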

[6] = ATG_M_32_TRANS: Attagene TRANS-FACTORIAL HepG2 Assay for M32 Transcription Factor (Internal Marker) (AID 2282984; active = hit-call score of the fitted dose curve at least 0.9, where 1 is the maximum;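 also: transcript level of a background control reporter unit measured by RT-PCR and capillary electrophoresis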); details: HepG2 Attagene TRANS M32 internal marker reporter
Method in brief: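 Cell-based TRANS-format assay in HepG2: exogenous chimeric GAL4 reporter units transiently expressed, compounds applied 24 h. Reporter mRNA detected by RT-PCR plus capillary electrophoresis; this readout is an internal background marker.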

[7] = target: Nuclear receptor subfamily 4 group A member 2 (Homo sapiens) (UniProt P43354); assay: ATG_NURR1_TRANS: Attagene TRANS-FACTORIAL HepG2 Assay for human Nuclear Receptor Related Protein 1 (NURR1) (AID 2282985; active = hit-call score of the fitted dose curve at least 0.9, where 1 is the maximum); details: HepG2 Attagene TRANS reporter, mRNA readout
Method in brief: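 Measures transcriptional activation by an exogenous NR-Gal4 chimera in transfected HepG2 liver cells. After 24 h, reporter RNA is reverse-transcribed, amplified and resolved by capillary electrophoresis; DMSO defines baseline.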

[8] = target: Transcriptional activator Myb (Homo sapiens) (UniProt P10242); assay: ATG_Myb_CIS: Attagene CIS-FACTORIAL HepG2 Assay for human Myeloblastosis (Myb) Proto-Oncogene Transcription Factor (AID 2282986); details: HepG2 Attagene CIS-FACTORIAL Myb reporter transcription; actives raise or lower the signal
Method in brief: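 Endogenous transcription factor activity at a Myb-responsive cis element is reported in human liver HepG2 cells after 24 h chemical treatment. Reporter mRNA is detected by RT-PCR and capillary electrophoresis fluorescence, with DMSO as baseline.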

[9] = target: Nuclear respiratory factor 1 (Homo sapiens) (UniProt Q16656); assay: ATG_NRF1_CIS: Attagene CIS-FACTORIAL HepG2 Assay for human Nuclear Respiratory Factor 1 (NRF1) Orphan Gene (AID 2282987); details: HepG2 NRF1 cis-element reporter, Attagene multiplex; actives raise or lower the signal
Method in brief: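 Human hepatoma HepG2 cells carrying transfected promoter-regulated reporter units were incubated with test chemicals for 24 h. Reporter transcripts were measured by RT-PCR plus capillary electrophoresis, and endpoints derived by bidirectional fitting with DMSO as baseline.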

[10] = ATG_NFI_CIS: Attagene CIS-FACTORIAL HepG2 Assay for human Nuclear Factor I (NFI) (AID 2282989); details: HepG2 cis-regulatory reporter, NFI response element transcription; actives raise or lower the signal
Method in brief: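 Transient MRTU transfection of HepG2 → 24 h chemical dosing → total RNA, oligo(dT) RT → PCR, 6-FAM primer extension, HpaI cut → capillary electrophoresis. Endpoint fitted bidirectionally relative to DMSO.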

[11] = target: Myc proto-oncogene protein (Homo sapiens) (UniProt P01106); assay: ATG_Myc_CIS: Attagene CIS-FACTORIAL HepG2 Assay for human Myelocytomatosis (Myc) Proto-Oncogene Transcription Factor (AID 2282990); details: HepG2, Attagene cis-reporter transcription factor activity; actives raise or lower the signal
Method in brief: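 HepG2, transient MRTU transfection (cis promoters, endogenous TFs); 24 h dosing; TriZol RNA → oligo(dT) RT → PCR → 6-FAM primer extension → HpaI cut → CE. Bidirectional fit vs DMSO.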

[12] = ATG_NF_kB_CIS: Attagene CIS-FACTORIAL HepG2 Assay for human Nuclear Factor Kappa B (NF-kB) (AID 2282991); details: HepG2 Attagene cis-factorial NF-kB reporter mRNA; actives raise or lower the signal
Method in brief: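 Multiplexed cis-reporter assay in transiently transfected HepG2. 24 h treatment; RNA isolated, RT-PCR, labelled fragments resolved by CE. DMSO baseline.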

[13] = ATG_NRF2_ARE_CIS: Attagene CIS-FACTORIAL HepG2 Assay for human Nuclear Factor Erythroid 2 Related Factor 2 (NFR2) response to Antioxidant Response Elements (ARE) (AID 2282992); details: HepG2 Attagene ARE/NRF2 reporter, transcription factor activity; actives raise or lower the signal
Method in brief: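 Endogenous transcription factor activity in human liver HepG2 cells is tracked via a cis-element-driven reporter within a multiplexed set. mRNA induction is read by RT-PCR and capillary electrophoresis after 24 h, with DMSO as baseline.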

[14] = ATG_Oct_MLP_CIS: Attagene CIS-FACTORIAL HepG2 Assay for human Octamer-Binding Transcription Factor (Oct) (AID 2282993); details: HepG2 Attagene cis-factorial Oct reporter, mRNA; actives raise or lower the signal
Method in brief: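 Transient MRTU transfection of HepG2 → 24 h compound treatment → RNA isolation, reverse transcription, PCR → 6-FAM primer extension, HpaI digest → capillary electrophoresis. Activity fitted both directions against DMSO.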

[15] = target: Cellular tumor antigen p53 (Homo sapiens) (UniProt P04637); assay: ATG_p53_CIS: Attagene CIS-FACTORIAL HepG2 Assay for human p53 Transcription Factor (AID 2282994); details: HepG2 p53 cis-element reporter, Attagene mRNA; actives raise or lower the signal
Method in brief: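 Steps: transfect HepG2 with multiplexed cis reporter constructs; dose chemicals 24 h; extract RNA, reverse-transcribe, PCR-amplify reporter sequences; FAM-label, HpaI-digest, resolve fragments by CE. Activity fitted both directions relative to DMSO.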

[16] = target: Glucocorticoid receptor (Homo sapiens) (UniProt P04150); assay: ATG_GR_TRANS: Attagene TRANS-FACTORIAL HepG2 Assay for human Glucocorticoid Receptor (GR) (AID 2282978; active = hit-call score of the fitted dose curve at least 0.9, where 1 is the maximum;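 also: activators score as hits since higher reporter transcript over DMSO is fitted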); details: HepG2 Attagene TRANS GR reporter, mRNA transcription
Method in brief: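 Multiplexed TRANS reporter system, HepG2; 24 h exposure; RNA → oligo(dT) RT → reporter-specific PCR → 6-FAM primer extension → HpaI cut → CE fluorescence. Gain-of-signal vs DMSO.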

[17] = target: Bile acid receptor (Homo sapiens) (UniProt Q96RI1); assay: ATG_FXR_TRANS: Attagene TRANS-FACTORIAL HepG2 Assay for Farnesoid X Receptor (FXR) (AID 2282979; active = hit-call score of the fitted dose curve at least 0.9, where 1 is the maximum;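 also: hits raise reporter mRNA above DMSO so AC50 marks FXR activation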); details: HepG2 Attagene TRANS FXR-GAL4 reporter transcription
Method in brief: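 After 24 h chemical treatment of transfected HepG2 cells, GAL4-UAS reporter transcripts driven by an exogenous FXR-GAL4 fusion were measured by RT-PCR and capillary electrophoresis. Increases over DMSO were fitted.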

Measured: outcome

Chain of Transcriptional activator Myb (Homo sapiens) (P10242 whole entry, looked up): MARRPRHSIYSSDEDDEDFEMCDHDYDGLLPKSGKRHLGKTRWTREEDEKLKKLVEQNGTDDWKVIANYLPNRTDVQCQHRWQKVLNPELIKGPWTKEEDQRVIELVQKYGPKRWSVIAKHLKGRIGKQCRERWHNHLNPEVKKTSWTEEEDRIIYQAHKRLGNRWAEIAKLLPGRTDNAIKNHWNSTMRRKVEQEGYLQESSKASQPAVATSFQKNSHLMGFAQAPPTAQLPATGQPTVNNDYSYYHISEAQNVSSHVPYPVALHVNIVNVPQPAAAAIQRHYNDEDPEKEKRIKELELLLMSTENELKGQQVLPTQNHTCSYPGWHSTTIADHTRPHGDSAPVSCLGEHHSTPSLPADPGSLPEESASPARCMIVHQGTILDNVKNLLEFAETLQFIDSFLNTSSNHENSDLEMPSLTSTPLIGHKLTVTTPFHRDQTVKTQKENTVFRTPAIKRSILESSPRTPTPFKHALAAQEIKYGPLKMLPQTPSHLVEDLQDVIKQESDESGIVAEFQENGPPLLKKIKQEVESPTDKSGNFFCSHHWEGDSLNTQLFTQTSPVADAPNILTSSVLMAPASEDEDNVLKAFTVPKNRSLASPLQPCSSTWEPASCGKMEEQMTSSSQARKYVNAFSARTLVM
Chain of Cellular tumor antigen p53 (Homo sapiens) (P04637 whole entry, looked up, the tested form may be a part): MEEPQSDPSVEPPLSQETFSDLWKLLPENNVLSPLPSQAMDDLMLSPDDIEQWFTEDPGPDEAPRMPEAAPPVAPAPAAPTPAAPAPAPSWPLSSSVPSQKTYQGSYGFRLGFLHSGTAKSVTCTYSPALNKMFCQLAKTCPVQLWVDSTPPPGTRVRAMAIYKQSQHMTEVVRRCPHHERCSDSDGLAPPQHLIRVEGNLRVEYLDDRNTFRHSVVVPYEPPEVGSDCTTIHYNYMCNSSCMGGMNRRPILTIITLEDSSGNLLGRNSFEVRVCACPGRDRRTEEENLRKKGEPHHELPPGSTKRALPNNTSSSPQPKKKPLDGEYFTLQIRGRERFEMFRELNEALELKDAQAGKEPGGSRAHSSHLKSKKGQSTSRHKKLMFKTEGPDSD
Chain of Myc proto-oncogene protein (Homo sapiens) (P01106 whole entry, looked up): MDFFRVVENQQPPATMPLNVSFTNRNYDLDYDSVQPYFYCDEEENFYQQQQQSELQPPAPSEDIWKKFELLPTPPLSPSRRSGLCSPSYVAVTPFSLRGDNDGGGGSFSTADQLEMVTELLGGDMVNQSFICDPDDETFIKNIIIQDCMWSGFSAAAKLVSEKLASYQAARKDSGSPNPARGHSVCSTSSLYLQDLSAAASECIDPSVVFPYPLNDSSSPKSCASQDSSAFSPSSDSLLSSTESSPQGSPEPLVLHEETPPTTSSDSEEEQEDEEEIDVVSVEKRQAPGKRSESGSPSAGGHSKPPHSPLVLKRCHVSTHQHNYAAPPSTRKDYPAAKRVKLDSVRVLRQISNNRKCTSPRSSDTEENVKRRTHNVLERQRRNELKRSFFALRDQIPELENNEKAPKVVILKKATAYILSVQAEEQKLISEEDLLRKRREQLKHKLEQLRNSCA
Chain of Oxysterols receptor LXR-alpha (Homo sapiens) (Q13133 whole entry, looked up, the tested form may be a part): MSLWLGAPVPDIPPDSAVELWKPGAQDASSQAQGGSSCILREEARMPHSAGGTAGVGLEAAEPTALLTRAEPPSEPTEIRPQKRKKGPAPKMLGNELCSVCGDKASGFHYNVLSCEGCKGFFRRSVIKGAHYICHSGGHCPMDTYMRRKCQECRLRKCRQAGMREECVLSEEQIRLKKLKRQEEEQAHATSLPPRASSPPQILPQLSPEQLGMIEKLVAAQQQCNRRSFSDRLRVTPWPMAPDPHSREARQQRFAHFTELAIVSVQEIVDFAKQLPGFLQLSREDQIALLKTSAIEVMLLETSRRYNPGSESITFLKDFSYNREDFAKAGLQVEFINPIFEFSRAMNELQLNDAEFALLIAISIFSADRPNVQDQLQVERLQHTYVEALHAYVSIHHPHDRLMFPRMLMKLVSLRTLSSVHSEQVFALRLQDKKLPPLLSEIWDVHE
Chain of Glucocorticoid receptor (Homo sapiens) (P04150 whole entry, looked up): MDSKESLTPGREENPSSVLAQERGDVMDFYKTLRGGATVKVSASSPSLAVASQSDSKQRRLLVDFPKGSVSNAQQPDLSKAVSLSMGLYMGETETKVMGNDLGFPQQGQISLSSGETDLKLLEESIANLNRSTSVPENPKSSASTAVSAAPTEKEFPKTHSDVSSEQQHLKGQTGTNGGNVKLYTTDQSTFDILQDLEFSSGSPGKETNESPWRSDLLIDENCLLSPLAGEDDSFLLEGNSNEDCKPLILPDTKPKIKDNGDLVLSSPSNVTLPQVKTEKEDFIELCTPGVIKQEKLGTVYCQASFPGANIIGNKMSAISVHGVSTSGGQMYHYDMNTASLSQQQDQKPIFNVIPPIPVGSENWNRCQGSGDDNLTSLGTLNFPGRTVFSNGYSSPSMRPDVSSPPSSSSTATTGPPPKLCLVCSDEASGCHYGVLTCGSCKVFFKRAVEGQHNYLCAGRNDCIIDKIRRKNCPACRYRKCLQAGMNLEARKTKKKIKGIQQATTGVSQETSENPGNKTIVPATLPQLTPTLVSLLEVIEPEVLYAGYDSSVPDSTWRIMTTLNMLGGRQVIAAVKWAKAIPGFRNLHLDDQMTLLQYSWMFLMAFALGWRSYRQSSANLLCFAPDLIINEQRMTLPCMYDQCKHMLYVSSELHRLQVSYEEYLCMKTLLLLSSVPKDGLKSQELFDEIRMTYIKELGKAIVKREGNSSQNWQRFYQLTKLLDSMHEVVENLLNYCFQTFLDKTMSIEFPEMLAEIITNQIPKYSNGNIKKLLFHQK
Chain of Nuclear respiratory factor 1 (Homo sapiens) (Q16656 whole entry, looked up): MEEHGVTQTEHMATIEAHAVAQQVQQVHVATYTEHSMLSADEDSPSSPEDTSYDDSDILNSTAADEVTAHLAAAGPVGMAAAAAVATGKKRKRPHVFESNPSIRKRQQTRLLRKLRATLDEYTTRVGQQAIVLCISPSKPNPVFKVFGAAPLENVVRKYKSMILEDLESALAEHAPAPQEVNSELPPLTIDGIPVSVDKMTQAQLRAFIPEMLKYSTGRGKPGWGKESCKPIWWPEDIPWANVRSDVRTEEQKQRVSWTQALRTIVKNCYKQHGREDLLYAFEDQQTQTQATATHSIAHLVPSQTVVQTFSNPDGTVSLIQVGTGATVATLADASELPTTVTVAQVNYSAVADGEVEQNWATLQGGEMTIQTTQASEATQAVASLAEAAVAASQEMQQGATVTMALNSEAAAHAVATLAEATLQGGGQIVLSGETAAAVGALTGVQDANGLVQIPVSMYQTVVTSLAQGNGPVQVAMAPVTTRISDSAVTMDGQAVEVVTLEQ
Chain of Hepatocyte nuclear factor 4-alpha (Homo sapiens) (P41235 whole entry, looked up): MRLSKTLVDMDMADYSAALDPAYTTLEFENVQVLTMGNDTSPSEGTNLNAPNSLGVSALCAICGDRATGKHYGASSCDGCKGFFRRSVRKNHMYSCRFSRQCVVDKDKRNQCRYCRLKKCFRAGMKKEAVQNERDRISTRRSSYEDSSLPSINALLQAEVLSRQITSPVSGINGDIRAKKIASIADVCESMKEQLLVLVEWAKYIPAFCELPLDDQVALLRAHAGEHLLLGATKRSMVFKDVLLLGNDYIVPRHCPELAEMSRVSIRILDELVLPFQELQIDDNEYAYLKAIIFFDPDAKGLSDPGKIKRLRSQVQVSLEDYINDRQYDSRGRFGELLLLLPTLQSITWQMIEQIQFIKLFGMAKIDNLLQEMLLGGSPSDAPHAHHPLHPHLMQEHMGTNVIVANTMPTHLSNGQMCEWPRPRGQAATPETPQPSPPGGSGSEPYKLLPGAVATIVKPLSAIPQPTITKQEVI
Chain of Nuclear receptor subfamily 4 group A member 2 (Homo sapiens) (P43354 whole entry, looked up, the tested form may be a part): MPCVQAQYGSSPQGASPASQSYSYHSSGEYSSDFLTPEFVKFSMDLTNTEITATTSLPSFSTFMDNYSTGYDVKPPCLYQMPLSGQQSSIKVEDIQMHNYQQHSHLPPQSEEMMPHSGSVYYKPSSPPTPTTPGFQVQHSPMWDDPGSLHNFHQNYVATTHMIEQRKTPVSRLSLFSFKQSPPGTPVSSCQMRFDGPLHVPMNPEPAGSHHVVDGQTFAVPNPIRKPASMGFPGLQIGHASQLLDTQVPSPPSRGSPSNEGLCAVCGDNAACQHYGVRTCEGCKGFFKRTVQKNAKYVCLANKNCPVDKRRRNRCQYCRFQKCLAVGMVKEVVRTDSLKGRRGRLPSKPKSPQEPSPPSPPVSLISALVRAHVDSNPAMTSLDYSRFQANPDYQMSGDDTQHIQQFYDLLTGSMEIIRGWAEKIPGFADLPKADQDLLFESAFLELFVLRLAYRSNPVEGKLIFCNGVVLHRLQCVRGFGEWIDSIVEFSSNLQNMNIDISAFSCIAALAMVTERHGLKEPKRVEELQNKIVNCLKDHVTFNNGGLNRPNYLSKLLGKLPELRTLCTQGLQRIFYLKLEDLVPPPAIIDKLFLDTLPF
Chain of Oxysterols receptor LXR-beta (Homo sapiens) (P55055 whole entry, looked up, the tested form may be a part): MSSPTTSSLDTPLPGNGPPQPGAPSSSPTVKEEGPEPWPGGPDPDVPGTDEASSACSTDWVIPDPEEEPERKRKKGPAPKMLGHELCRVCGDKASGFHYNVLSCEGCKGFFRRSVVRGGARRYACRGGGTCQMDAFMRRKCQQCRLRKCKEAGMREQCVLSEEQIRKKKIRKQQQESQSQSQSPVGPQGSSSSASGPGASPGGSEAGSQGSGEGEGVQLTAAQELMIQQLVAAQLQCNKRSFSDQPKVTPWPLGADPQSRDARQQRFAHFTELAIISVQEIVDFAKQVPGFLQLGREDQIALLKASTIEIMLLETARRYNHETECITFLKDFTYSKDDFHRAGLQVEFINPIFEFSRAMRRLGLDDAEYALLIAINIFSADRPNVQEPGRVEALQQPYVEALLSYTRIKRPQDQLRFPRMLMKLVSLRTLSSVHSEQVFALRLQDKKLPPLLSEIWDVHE

O=C(O)c1cc2ccccc2cc1O
not listed: [15] | [16] | [17]
inactive: all other assays above

Cc1cc(N)n(-c2ccccc2)n1
not listed: [3] | [4] | [6] | [16] | [17]
inactive: all other assays above

Cc1cccc(C)c1
not listed: [2] | [3] | [4] | [6] | [12] | [15] | [17]
inactive: all other assays above

O=C(O)c1ccccc1O
inactive: [1] | [3] | [6] | [8] | [9] | [10] | [11] | [13]

CC(=O)CC(=O)N(C)C
not listed: [1] | [2] | [8] | [12] | [13]
inactive: all other assays above

O=C(O)C1=NN(c2ccc(S(=O)(=O)O)cc2)C(=O)C1
not listed: [1] | [5] | [8] | [12] | [17]
inactive: all other assays above
